JMJD2C inh: inhibitors of GASC-1 histone demethylase, primary screen, biochemical, fluorescence, DELFIA europium; inhibition, % at 2.35 µM; Lysine-specific demethylase 4C (Homo sapiens), Q9H3R0; hit rate 0.069% among 330,000; GST-JMJD2C(1-420) H3K9me3 demethylation;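 active means more than half of a compound's replicate wells show inhibition beyond 50%, single wells judged on their own value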;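 further: signal counts dimethyl H3K9 product captured on neutravidin plate; 0% = median of DMSO wells and 100% = 0.3 times that DMSO median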
Target sequence (Q9H3R0 1-420 limits assumed): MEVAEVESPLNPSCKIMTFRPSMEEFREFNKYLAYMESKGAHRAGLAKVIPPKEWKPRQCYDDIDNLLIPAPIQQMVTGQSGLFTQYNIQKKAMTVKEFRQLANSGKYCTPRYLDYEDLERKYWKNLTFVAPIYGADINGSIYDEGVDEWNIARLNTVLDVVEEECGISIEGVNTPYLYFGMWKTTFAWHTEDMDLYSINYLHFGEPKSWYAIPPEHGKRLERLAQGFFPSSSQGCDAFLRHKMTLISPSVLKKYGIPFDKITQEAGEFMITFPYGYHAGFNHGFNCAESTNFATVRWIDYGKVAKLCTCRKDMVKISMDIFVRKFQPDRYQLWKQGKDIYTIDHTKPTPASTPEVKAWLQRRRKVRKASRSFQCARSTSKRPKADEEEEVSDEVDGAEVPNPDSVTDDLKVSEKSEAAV
SMARCA2 activ: SMARCA2 (BRM) function activators, primary screen, cell-based, luminescence, high throughput; MG213 cells, MMTV-luciferase reporter, dexamethasone, overnight; activation, % at 9.1 µM; hit rate 1% among 370,000; in the data active means activation above about 7.8%;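 further: 0% = vehicle wells and 100% = reference activator wells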
ALR H2O2 inh: inhibitors of human ALR sulfhydryl oxidase, primary screen, biochemical, H2O2 detection, HRP-luminol luminescence, single point | hit rate 3.8% among 290,000 | inhibition, % (concentration not given with the values) | purified ALR, DTT oxidation | FAD-linked sulfhydryl oxidase ALR (Homo sapiens), P55789;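 active means mean replicate inhibition above about 79%, with every replicate also reaching it, limit read from the data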
Target sequence (P55789 whole entry, looked up): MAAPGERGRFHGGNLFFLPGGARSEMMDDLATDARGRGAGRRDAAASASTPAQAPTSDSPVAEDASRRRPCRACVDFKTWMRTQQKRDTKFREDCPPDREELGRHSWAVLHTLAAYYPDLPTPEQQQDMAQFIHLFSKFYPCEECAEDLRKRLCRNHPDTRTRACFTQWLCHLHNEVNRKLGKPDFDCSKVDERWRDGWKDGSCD
MIN6 prolif-1: inducers of MIN6 beta-cell proliferation, primary screen, ATP luminescence, uHTS; AID 2380, 2010; proliferation, % at 10 µM; MIN6 cells proliferation, ATPlite luminescence, 48 h; cells starved in 0.2% serum; 100% = growth in 10% serum; hit rate 0.29% among 330,000;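 active means compounds whose signal lies at least 3.5 SD above the mean of all wells on their plate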;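 further: 0% = DMSO-treated cells in low-serum medium and 100% = 10% serum control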
Granule exo inh: LAMP-1 surface exposure blockers, TALL-104 cells – cell-based, flow cytometry, MLPCN library, primary screen | hit rate 0.66% among 360,000 | TALL-104 LAMP-1 surface exposure; cells stimulated with thapsigargin and PMA | inhibition, % at 10 µM | AID 651702, 2012;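 active means inhibition above about 55%, limit read from the data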
M18AAP inhibitor: PfM18AAP inhibitors, malaria aminopeptidase, primary screen, biochemical, QFRET, recombinant enzyme | H-Glu-NHMec fluorogenic cleavage | inhibition, % at 7.35 µM | hit rate 1.2% among 290,000;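 active means inhibition above the campaign mean inhibition over all tested compounds plus 3 SD, cut at about 28% in these data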;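 further: 0% = plate median of test compound wells and 100% = 2 mM ZnCl2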
MIN6 prolif-2: inducers of beta-cell proliferation in MIN6, confirmation, MIN6 cells, mouse; ATPlite luminescence, 48 h; cells kept in 0.2% serum; scaled between 0.2% and 10% serum; 920 tested, under 10 active; proliferation increase, % at 50 µM; shares compounds with MIN6 prolif-1;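 active means proliferation increase above 40% at any of the four tested concentrations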
Active calls of the source: *; ? = inconclusive; · = no result shown. This is a sample that favours compounds with a hit; in the whole collection about 5.4% have one here.

SMILES	JMJD2C inh	SMARCA2 activ	ALR H2O2 inh	MIN6 prolif-1	Granule exo inh	M18AAP inhibitor	MIN6 prolif-2
C[C@H]1CN([C@@H](C)CO)C(=O)CCCn2cc(nn2)CO[C@@H]1CN(C)S(=O)(=O)c1ccccc1F	·	-0.8	·	·	·	·	·
COc1ccc(C(=O)NCCCNC(=O)c2cnccn2)cc1Br	6.0	0.1	-1.6	9.2*	-5.1	-4.1	1.5
S=C(NC1CCCCC1)NN(c1ccccc1)c1ccccc1	18.1	-4.7	6.2	-5.7	-1.2	-7.8	·
C=CCOC(=O)C(CO)NC(=O)CCCC(=O)O (stereo unspecified)	·	1.0	·	·	·	·	·
O=C(C1CCCN(S(=O)(=O)c2cccc3ccccc23)C1)N1CCN(Cc2ccccc2)CC1 (stereo unspecified)	·	-4.3	·	·	·	·	·
Cc1nc(OCC(C)C)c2sc3nc4c(cc3c2n1)COC(C)(C)C4	19.1	7.5	·	-3.5	11.1	-1.0	·
COCCn1c(SCCCc2ccccc2)nc2c1c(=O)[nH]c(=O)n2C	3.9	-0.6	0.0	5.5*	3.0	2.0	-4.6
Cc1ccc(CNC(=O)C2CCCN(C(=O)Nc3ccc(F)cc3)C2)cc1 (stereo unspecified)	-2.2	-3.8	1.1	10.5*	-16.1	-2.4	-0.1
CC(COc1ccc(Br)cc1)CN1CCC(C(O)(c2ccccc2)c2ccccc2)CC1 (stereo unspecified)	·	-5.3	·	·	·	·	·
O=C(NCc1ccco1)c1cc2nc(-c3cccs3)cc(C(F)(F)F)n2n1	-1.6	1.0	-7.1	7.8*	1.2	10.8	4.8
O=C(Cc1c[nH]c2ccccc12)Nc1ccc(Nc2cccnc2)c(-c2ccc(-c3ccccc3)cc2F)c1	·	-3.3	·	·	·	·	·
O=S1(=O)C=CCN1Cc1cn(Cc2ccc(F)cc2)nn1	·	3.4	·	·	·	·	·
CC(Cc1ccccc1)NC(=O)CC(c1ccccc1)c1ccccc1O (stereo unspecified)	-0.7	-0.3	-15.7	-4.8	32.4	1.1	·
CCN(CC)C(=S)SCC(=O)c1c(C)[nH]c2ccccc12	-3.9	-0.4	-9.5	0.0*	2.5	-2.9	-5.8
COc1ccc(F)cc1S(=O)(=O)NCc1ccccc1	-4.6	-2.4	·	0.0*	-1.3	6.6	0.0
Cn1c(SCC(=O)c2ccccc2)nnc1C1COc2ccccc2O1 (stereo unspecified)	-37.4	-1.9	29.6	5.6*	-9.4	1.6	-0.1
CCc1c(Cc2cccc(F)c2)ncn1CCc1ccccc1OC	·	4.5	·	·	·	·	·
COc1ccc(-n2c(SCC(=O)NCC3CCCO3)nnc2-c2ccncc2)cc1 (stereo unspecified)	·	-1.2	·	·	·	·	·
CCC(C)Sc1nc2c(cnn2-c2ccc(C)cc2)c(=O)[nH]1 (stereo unspecified)	4.8	-1.4	-11.2	9.6*	-1.9	-0.1	8.0
C#CCCCN([C@@H](CC(C)C)C(=O)OC)S(=O)(=O)c1ccccc1Br	·	-4.5	·	·	·	·	·
CCOc1ccc(C(=O)Nc2ccc3c(c2)OCO3)cc1OCC	0.1	-0.6	-9.0	5.5*	-0.1	4.4	2.9
CC1(C)CNC(=O)CC(C)(C)N1O	5.0	-1.1	-1.8	6.6*	0.4	9.3	-4.3
COc1ccc(C(=O)N2CCC2)cc1S(=O)(=O)NCc1ccc(Cl)cc1	1.9	5.0	-1.6	8.2*	15.6	·	-1.9
O=C(C1CCC1)N1CCc2cc(S(=O)(=O)C3CCN(Cc4ccc(F)cc4)CC3)ccc21	·	-3.5	·	·	·	·	·
CN(C)CCNc1ncnc2c1sc1nc(N3CCCC3)c3c(c12)CC(C)(C)OC3	-6.2	4.3	0.7	-4.1	48.6	0.8	·
SMILES	JMJD2C inh	SMARCA2 activ	ALR H2O2 inh	MIN6 prolif-1	Granule exo inh	M18AAP inhibitor	MIN6 prolif-2
Cc1noc(C)c1COc1ccccc1C(=O)Nc1cccc(S(=O)(=O)N(C)C)c1	-1.9	1.5	-2.6	13.9*	12.4	·	-2.5
CCOC(=O)N1CCN(C(=O)C[C@H]2C[C@@]3(C(=O)OC)C(=C[C@H](C(C)(C)C)O[C@@H]3C)N(CCC3=CCCCC3)C2=O)CC1	·	-9.1	·	·	·	·	·
Cc1cccc(/C=N/n2c(C3CCCCC3)n[nH]c2=S)c1	2.1	·	·	6.7*	-2.2	12.6	-6.5
COCCNC(=S)NN(c1ccccc1)c1ccccc1	6.0	-4.5	81.7*	9.0*	-2.4	1.3	-4.5
COc1ccc(CC(=O)NCCS(=O)(=O)N2CCN(c3ccccc3)CC2)cc1	?	1.0	-3.9	11.3*	4.1	·	-0.1
CN1CCN(c2ccc3c(c2)Oc2ccccc2CN(Cc2cn(Cc4ccc(C(F)(F)F)cc4)nn2)S3(=O)=O)CC1	·	6.1	·	·	·	·	·
Cc1ccc(N2CCN(S(=O)(=O)c3c(C)nc4sccn4c3=O)CC2C)cc1 (stereo unspecified)	·	-5.0	·	·	-2.7	·	·
CC1CCN(CCOc2ccccc2-c2ccccc2)CC1	-4.6	-3.8	-3.6	0.0*	-2.8	2.8	-5.0
Cc1cc(C)cc(OC[C@@H](O)CN2CCC(C(O)(c3ccccc3)c3ccccc3)CC2)c1	·	-5.5	·	·	·	·	·
CCOC(=O)N1C(=O)[C@](CC)(c2ccccc2)N1C(=O)OCC	1.7	2.1	·	12.2*	-2.9	-14.5	-4.9
Cc1cccc(NC(=O)C2CCN(C(=O)[C@@H]3Cc4ccccc4CN3)CC2)c1	4.0	2.8	-2.6	5.2*	11.5	-6.2	-4.5
Cc1cc(C)n2cc(CSc3nc4ccccc4s3)nc2n1	-11.7	1.8	·	0.0	-3.1	7.5	·
C=CCOc1ccc(CNc2ccc3[nH]c(=O)[nH]c3c2)cc1OC	·	-0.3	·	·	-1.6	-22.5	·
O=S1(=O)c2c(cccc2N2CCSCC2)Oc2ccccc2CN1Cc1cn(Cc2cccc(F)c2)nn1	·	0.1	·	·	·	·	·
COC(=O)C1=C(C)N(C)C(=NCc2cc(OC)c(OC)c(OC)c2)NC1c1cccc(F)c1 (stereo unspecified)	·	-5.5	·	·	·	·	·
CCOc1ccccc1NC(=O)/C(C#N)=C/c1c(C)nn(-c2ccccc2)c1Cl	8.4	-4.3	7.5	-5.2	3.2	-0.4	·
COc1cc(NC(=O)CN(c2ccc(C)cc2)S(=O)(=O)c2c(C)nn(C)c2C)cc(OC)c1	13.4	6.6	-12.2	10.1*	-1.4	-5.1	-5.6

Compound activity as filed in PubChem BioAssay.
